In PubChem BioAssay (EPA / NIEHS) one finds outcome and AC50 data, which are given here for six molecules.

Test [1] can be described thus: ATG_E_Box_CIS: Attagene CIS-FACTORIAL HepG2 Assay for human Enhancer Box (E-box) (AID 2282936). The following applies: HepG2 E-box cis-reporter transcription, actives raise or lower the signal. A digest of the protocol:
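Cells: HepG2 (human liver), transient MRTU transfection. Exposure 24 h. RNA → oligo(dT) RT → PCR → 6-FAM label → HpaI → CE. Activity fitted both directions relative to DMSO.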

The nature of test [2]: ATG_M_61_CIS: Attagene CIS-FACTORIAL HepG2 Assay for M61 Transcription Factor (Internal Marker) (AID 2282937). The following applies: HepG2 Attagene CIS-FACTORIAL M61 internal marker reporter; actives raise or lower the signal. The method in brief: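 Human liver HepG2, transient MRTU transfection (cis promoter elements), 24 h compound. Total RNA → oligo(dT) RT → PCR → FAM label → HpaI → CE. Internal background marker; bidirectional fitting, DMSO = baseline.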

Test [3] is described as follows: ATG_EGR_CIS: Attagene CIS-FACTORIAL HepG2 Assay for human Early Growth Response 1 (EGR1) (AID 2282938). The following applies: HepG2 Attagene CIS-FACTORIAL EGR reporter mRNA; actives raise or lower the signal. A digest of the protocol:
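Transient transfection of human HepG2 with multiple cis-regulated reporter units, chemical exposure 24 h, total RNA isolated. Reverse transcription, PCR, fluorescent labelling and capillary electrophoresis quantify reporter transcripts; activity fitted bidirectionally against DMSO.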

Test [4] in a line: ATG_M_19_CIS: Attagene CIS-FACTORIAL HepG2 Assay for M19 Transcription Factor (Internal Marker) (AID 2282939). The following applies: HepG2 Attagene CIS-FACTORIAL M19 internal marker reporter; actives raise or lower the signal. A digest of the protocol: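 Following a 24 h exposure, RNA from transfected HepG2 cells was reverse-transcribed, PCR-amplified with reporter-specific primers, end-labelled with 6-FAM and HpaI-digested before capillary separation. Values represent gain or loss versus DMSO.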

A short description of test [5]: ATG_Ets_CIS: Attagene CIS-FACTORIAL HepG2 Assay for human Erythroblast Transformation Specific (ETS) (AID 2282941). The following applies: HepG2 ETS cis-reporter transcription, actives raise or lower the signal. A digest of the protocol:
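HepG2 cells transfected with multiple cis-regulated reporter units measuring endogenous ETS-driven transcription, 24 h after dosing. Reporter mRNA quantified by RT-PCR with capillary electrophoresis; bidirectional fit relative to DMSO.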

Test [6] concerns the target Hepatocyte nuclear factor 3-beta (Homo sapiens) (UniProt Q9Y261). The test can be described thus: ATG_FoxA2_CIS: Attagene CIS-FACTORIAL HepG2 Assay for human Forkhead box A2 (FOXA2) (AID 2282942). The following applies: HepG2 cis-reporter transcription factor activity, 24 h; actives raise or lower the signal. A digest of the protocol:
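Transient MRTU transfection of HepG2 liver cells; 24 h treatment; total RNA → oligo(dT) RT → PCR → FAM primer extension → HpaI cut → CE. Bidirectional fit vs DMSO.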

The nature of test [7]: ATG_FoxO_CIS: Attagene CIS-FACTORIAL HepG2 Assay for human Forkhead box O (FoxO) (AID 2282943). The following applies: HepG2 Attagene cis-reporter, FoxO element, mRNA; actives raise or lower the signal. A digest of the protocol:
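HepG2, transient MRTU transfection (cis element, endogenous TFs). Dose 24 h. TriZol RNA → oligo(dT) RT → PCR → 6-FAM primer extension → HpaI cut → CE. Gain/loss vs DMSO.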

Test [8] can be described thus: ATG_GATA_CIS: Attagene CIS-FACTORIAL HepG2 Assay for human GATA Binding Protein (AID 2282944). The following applies: HepG2 GATA cis-element reporter, Attagene multiplex mRNA; actives raise or lower the signal. A digest of the protocol:
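DMSO serves as negative control and baseline for bidirectional fitting of reporter mRNA changes. HepG2 cells bearing transiently transfected cis-promoter reporters were exposed 24 h; transcripts detected via RT-PCR and capillary electrophoresis.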

Test [9] in a line: ATG_GLI_CIS: Attagene CIS-FACTORIAL HepG2 Assay for human Zinc Finger Protein GLI1 (AID 2282945). The following applies: HepG2, Attagene cis-factorial reporter mRNA, GLI element; actives raise or lower the signal. A digest of the protocol: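 Bidirectional curve fits relative to DMSO, using reporter mRNA levels from RT-PCR plus capillary electrophoresis. Cells were HepG2 transiently carrying cis-regulated reporter constructs, harvested 24 h after dosing.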

For test [10], the target named is Bile acid receptor (Homo sapiens) (UniProt Q96RI1). The test can be described thus: ATG_IR1_CIS: Attagene CIS-FACTORIAL HepG2 Assay for human Nuclear Receptor Subfamily 1 Group H Member 4 (NR1H4), IR1 submotif (AID 2282946). The following applies: IR1 reporter transcription, actives raise or lower the signal. The method in brief:
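Cells (human HepG2) carry transiently transfected cis-promoter reporter transcription units. Compounds are incubated 24 h, total RNA is reverse-transcribed and amplified, and labelled fragments are resolved by capillary electrophoresis. Curves use DMSO as baseline.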

The nature of test [11]: ATG_GRE_CIS: Attagene CIS-FACTORIAL HepG2 Assay for human Glucocorticoid Response Elements (GRE) (AID 2282947). The following applies: HepG2 GRE cis-reporter, Attagene multiplex mRNA; actives raise or lower the signal. The method in brief:
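Transient MRTU transfection of human HepG2 liver cells; cis-regulated reporters report endogenous factors. 24 h dosing → RNA isolation → RT-PCR → 6-FAM primer extension → HpaI cut → CE fragment analysis. Bidirectional fit, DMSO negative control.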

Test [12] in a line: ATG_ISRE_CIS: Attagene CIS-FACTORIAL HepG2 Assay for human Interferon Regulatory Factor 1 (IRF1) binding to an Interferon-Stimulated Response Element (ISRE) (AID 2282948). The following applies: HepG2 ISRE cis-reporter (Attagene), mRNA transcription readout; actives raise or lower the signal. The method in brief:
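Transiently transfected HepG2 cells carrying cis-element reporter units, dosed 24 hours. Reporter mRNA quantified by RT-PCR, fluorescent primer extension, HpaI digestion and capillary electrophoresis. Bidirectional fitting relative to DMSO.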

The nature of test [13]: ATG_M_32_CIS: Attagene CIS-FACTORIAL HepG2 Assay for M32 Transcription Factor (Internal Marker) (AID 2282949).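 Note: background control marker of the multiplexed CIS panel rather than a real target.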 The following applies: HepG2 Attagene cis-factorial M32 reporter, mRNA; actives raise or lower the signal. The method in brief:
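HepG2 cells transiently transfected with multiplexed cis-regulated reporter units, dosed 24 h. Reporter mRNA quantified by RT-PCR, 6-FAM labelling, HpaI digestion and capillary electrophoresis; bidirectional fit vs DMSO.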

Test [14] is described as follows: ATG_M_06_CIS: Attagene CIS-FACTORIAL HepG2 Assay for M06 Transcription Factor (Internal Marker) (AID 2282950). The following applies: HepG2 Attagene CIS-FACTORIAL M06 internal marker reporter; actives raise or lower the signal. A digest of the protocol: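 Fluorescence-labelled RT-PCR products from cis-promoter reporter units, cut with HpaI and resolved by capillary electrophoresis, give the signal. Cells are human HepG2, dosed for 24 h. Serves as background control, fitted relative to DMSO.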

Test [15] has as its target Hypoxia-inducible factor 1-alpha (Homo sapiens) (UniProt Q16665). The test can be described thus: ATG_HIF1a_CIS: Attagene CIS-FACTORIAL HepG2 Assay for human Hypoxia Inducible Factor 1 (HIF1A) (AID 2282951). The following applies: HepG2 Attagene cis-factorial HIF1a reporter transcription; actives raise or lower the signal. A digest of the protocol: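 Transient MRTU transfection of human HepG2 liver cells, 24 h compound treatment, then total RNA isolation, oligo(dT) reverse transcription, PCR amplification, fluorescent labelling and capillary electrophoresis of reporter fragments. Gain or loss relative to DMSO.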

The target of test [16] is Hepatocyte nuclear factor 6 (Homo sapiens) (UniProt Q9UBC0). Description: ATG_HNF6_CIS: Attagene CIS-FACTORIAL HepG2 Assay for human Hepatocyte Nuclear Factor 6 (HNF6) (AID 2282952). The following applies: HepG2 Attagene cis-factorial HNF6 reporter transcription; actives raise or lower the signal. A digest of the protocol: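 HepG2 cells transiently transfected with cis-element-driven multiplexed reporter units measuring endogenous transcription factor activity. After 24 h exposure, reporter mRNA quantified by RT-PCR, FAM-labelled fragments and capillary electrophoresis; bidirectional fitting versus DMSO.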
Hepatocyte nuclear factor 6 (Homo sapiens), sequence (Q9UBC0 whole entry, looked up, the tested form may be a part): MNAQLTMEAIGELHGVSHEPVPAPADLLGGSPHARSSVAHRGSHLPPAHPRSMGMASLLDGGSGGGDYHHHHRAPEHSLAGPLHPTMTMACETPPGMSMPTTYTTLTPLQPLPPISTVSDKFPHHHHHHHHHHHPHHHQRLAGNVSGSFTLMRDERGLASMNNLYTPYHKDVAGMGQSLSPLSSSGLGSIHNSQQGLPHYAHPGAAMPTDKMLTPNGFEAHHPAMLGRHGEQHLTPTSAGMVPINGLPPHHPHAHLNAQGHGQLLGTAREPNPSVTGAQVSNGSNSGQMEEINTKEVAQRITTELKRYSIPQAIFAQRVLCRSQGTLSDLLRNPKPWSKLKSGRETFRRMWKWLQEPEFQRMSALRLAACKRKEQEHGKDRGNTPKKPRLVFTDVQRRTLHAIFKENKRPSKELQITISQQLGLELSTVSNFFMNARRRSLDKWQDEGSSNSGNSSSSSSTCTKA

In test [17] the target is Heat shock factor protein 1 (Homo sapiens) (UniProt Q00613). The test can be described thus: ATG_HSE_CIS: Attagene CIS-FACTORIAL HepG2 Assay for human Heat Shock Transcription Factor 1 (HSE) (AID 2282953). The following applies: HepG2 HSE cis-reporter, Attagene RNA transcription; actives raise or lower the signal. A digest of the protocol:
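After a 24 h incubation with test chemical, transfected HepG2 cells were harvested for RNA; reporter transcripts were measured by RT-PCR and capillary electrophoresis. Values reflect gain or loss of signal relative to DMSO.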

Test [18] can be described thus: ATG_MRE_CIS: Attagene CIS-FACTORIAL HepG2 Assay for human Metal Responsive Element (MRE) (AID 2282954). The following applies: HepG2 MRE cis-reporter transcription, Attagene multiplex; actives raise or lower the signal. The method in brief: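 Transient MRTU transfection of HepG2 (FuGene 6); 24 h dosing; total RNA → oligo(dT) RT, PCR, 6-FAM primer extension, HpaI cut, CE. Bidirectional fit vs DMSO.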

Test [19] addresses Paired box protein Pax-6 (Homo sapiens) (UniProt P26367). The test can be described thus: ATG_Pax6_CIS: Attagene CIS-FACTORIAL HepG2 Assay for human Paired Box 6 (PAX6) (AID 2282956). The following applies: HepG2 CIS-FACTORIAL PAX6 reporter transcription, RNA readout; actives raise or lower the signal. A digest of the protocol:
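HepG2 cells transiently transfected with cis-promoter-driven multiplexed reporter units sensing endogenous transcription factor activity; 24 h chemical exposure. Reporter mRNA quantified by RT-PCR, 6-FAM labelling, HpaI digestion and capillary electrophoresis; bidirectional fit versus DMSO baseline.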

Test [20] is described as follows: ATG_PBREM_CIS: Attagene CIS-FACTORIAL HepG2 Assay for human Phenobarbital-responsive Enhancer Module (PBREM) (AID 2282955). The following applies: HepG2 PBREM cis-reporter, Attagene multiplexed transcription; actives raise or lower the signal. The method in brief: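 Endogenous transcription factors in human liver HepG2 cells drive a PBREM cis-element reporter, whose transcript level after 24 h treatment is quantified by RT-PCR with capillary electrophoresis; activity fitted in both directions against DMSO.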

Several values for one entry are separate records, joined by “and”; a condition that tells them apart may be missing. Equal entries are not always repeated. Some compounds were tested as several samples or in several runs, with calls that do not always agree. Activity calls are given as the source filed them. Rule for the calls: active = hit-call score of the fitted dose curve at least 0.9, where 1 is the maximum; inactive = score below 0.9.

Usually AC50 stands for the concentration giving half of the maximal activity seen.

Hepatocyte nuclear factor 3-beta (Homo sapiens), sequence (Q9Y261 whole entry, looked up): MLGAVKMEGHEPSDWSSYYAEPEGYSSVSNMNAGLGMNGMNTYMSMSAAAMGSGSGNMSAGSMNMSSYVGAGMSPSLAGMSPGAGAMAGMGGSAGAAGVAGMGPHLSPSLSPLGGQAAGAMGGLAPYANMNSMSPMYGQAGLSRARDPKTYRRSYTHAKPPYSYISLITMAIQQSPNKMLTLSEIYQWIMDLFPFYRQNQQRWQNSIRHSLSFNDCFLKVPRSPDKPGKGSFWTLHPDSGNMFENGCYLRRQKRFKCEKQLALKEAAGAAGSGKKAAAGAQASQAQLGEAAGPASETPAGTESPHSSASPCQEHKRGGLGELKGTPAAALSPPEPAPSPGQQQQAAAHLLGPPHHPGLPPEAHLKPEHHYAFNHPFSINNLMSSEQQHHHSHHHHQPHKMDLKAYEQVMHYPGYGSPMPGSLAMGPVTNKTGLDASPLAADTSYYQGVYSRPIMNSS
Hypoxia-inducible factor 1-alpha (Homo sapiens), sequence (Q16665 whole entry, looked up, the tested form may be a part): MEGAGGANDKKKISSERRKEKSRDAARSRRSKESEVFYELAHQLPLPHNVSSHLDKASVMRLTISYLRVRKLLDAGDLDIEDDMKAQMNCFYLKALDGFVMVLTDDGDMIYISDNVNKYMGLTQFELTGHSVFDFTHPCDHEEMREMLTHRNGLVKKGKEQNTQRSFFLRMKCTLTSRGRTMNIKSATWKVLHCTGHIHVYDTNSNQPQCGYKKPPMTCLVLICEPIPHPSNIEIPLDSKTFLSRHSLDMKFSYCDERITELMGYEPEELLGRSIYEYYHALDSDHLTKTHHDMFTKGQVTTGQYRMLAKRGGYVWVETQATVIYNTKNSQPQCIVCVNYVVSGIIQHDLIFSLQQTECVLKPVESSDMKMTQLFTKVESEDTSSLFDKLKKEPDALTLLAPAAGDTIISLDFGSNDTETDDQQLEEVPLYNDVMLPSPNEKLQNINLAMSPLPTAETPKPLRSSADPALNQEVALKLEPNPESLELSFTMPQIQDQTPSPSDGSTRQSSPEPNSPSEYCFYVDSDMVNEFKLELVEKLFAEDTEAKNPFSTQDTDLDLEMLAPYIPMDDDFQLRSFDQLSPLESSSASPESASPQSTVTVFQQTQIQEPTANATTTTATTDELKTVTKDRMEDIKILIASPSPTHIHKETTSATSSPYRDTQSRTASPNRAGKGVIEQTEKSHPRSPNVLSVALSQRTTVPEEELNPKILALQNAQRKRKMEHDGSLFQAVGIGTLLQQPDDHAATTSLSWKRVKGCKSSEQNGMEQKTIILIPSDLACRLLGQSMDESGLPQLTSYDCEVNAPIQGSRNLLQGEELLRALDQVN
Heat shock factor protein 1 (Homo sapiens), sequence (Q00613 whole entry, looked up): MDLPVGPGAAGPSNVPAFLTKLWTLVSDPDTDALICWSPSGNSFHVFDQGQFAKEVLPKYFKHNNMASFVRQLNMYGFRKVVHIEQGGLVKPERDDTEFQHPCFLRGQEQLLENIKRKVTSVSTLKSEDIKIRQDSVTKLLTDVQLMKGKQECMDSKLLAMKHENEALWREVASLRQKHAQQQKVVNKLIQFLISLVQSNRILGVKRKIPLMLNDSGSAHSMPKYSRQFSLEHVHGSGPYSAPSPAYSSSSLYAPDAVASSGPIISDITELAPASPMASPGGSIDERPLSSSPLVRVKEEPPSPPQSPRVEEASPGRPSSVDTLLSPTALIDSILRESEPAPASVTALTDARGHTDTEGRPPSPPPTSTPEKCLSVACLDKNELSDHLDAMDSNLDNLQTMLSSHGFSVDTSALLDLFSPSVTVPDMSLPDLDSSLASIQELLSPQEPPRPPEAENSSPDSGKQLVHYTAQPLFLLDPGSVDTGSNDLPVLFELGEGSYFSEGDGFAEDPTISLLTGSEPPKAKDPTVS
Paired box protein Pax-6 (Homo sapiens), sequence (P26367 whole entry, looked up): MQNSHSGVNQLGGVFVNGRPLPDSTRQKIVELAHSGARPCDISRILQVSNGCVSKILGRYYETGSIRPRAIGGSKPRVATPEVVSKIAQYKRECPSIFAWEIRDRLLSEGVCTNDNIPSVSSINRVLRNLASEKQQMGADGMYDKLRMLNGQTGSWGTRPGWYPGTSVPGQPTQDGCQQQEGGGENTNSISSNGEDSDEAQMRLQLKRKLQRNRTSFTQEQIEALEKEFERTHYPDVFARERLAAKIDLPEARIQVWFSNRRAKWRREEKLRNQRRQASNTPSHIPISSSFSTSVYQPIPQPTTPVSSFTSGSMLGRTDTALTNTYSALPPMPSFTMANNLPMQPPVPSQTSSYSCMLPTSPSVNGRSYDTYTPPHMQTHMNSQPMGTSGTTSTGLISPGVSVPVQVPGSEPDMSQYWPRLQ
Bile acid receptor (Homo sapiens), sequence (Q96RI1 whole entry, looked up, the tested form may be a part): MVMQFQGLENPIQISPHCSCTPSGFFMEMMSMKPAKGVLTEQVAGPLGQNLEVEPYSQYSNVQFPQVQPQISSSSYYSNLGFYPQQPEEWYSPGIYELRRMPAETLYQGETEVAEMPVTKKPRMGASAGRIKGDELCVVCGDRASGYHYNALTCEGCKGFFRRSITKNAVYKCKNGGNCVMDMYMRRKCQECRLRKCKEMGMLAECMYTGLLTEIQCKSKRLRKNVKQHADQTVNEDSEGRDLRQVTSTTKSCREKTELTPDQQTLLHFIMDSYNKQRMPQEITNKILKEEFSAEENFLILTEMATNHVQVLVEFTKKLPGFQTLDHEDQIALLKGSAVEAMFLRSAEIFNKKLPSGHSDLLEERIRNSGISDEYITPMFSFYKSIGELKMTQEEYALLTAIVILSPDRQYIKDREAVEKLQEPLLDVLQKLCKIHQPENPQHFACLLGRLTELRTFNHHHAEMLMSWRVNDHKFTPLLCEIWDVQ

Consider `CCN(CC)C(=O)c1cccc(C)c1`, for which the outcome in test [1], in test [2], in [3], in test [4], in test [5] and in [6] was inactive. Moreover, the outcome in test [7], in test [8], in test [9], in test [10], in [11] and in test [12] was inactive. The call in [13], in test [14], in test [15], in test [16], in test [17] and in test [18] was inactive. In addition, the outcome in [19] was inactive.

Consider `CCCCOC(=O)C(C)Oc1ccc(Oc2ccc(C(F)(F)F)cn2)cc1` (stereo unspecified), for which the result in test [1], in test [2], in test [3], in test [4], in test [5] and in test [6] was inactive. For the same molecule, the result in test [7], in test [8], in test [9], in [10], in test [11] and in test [12] was inactive. Further, the result in test [13], in test [14], in test [15], in [16], in test [18] and in test [20] was inactive. For the same molecule, the outcome in test [19] was inactive.

For the molecule `COC(=O)CSc1cc(N=c2sc(=O)n3n2CCCC3)c(F)cc1Cl`, the outcome in test [1], in test [2], in test [3], in test [4], in test [5] and in test [6] was inactive. Moreover, the result in [7], in [8], in [9], in [10], in test [11] and in [12] was inactive. The outcome in test [13], in test [14], in test [15], in test [16], in [17] and in test [18] was inactive.

With `Oc1ccc(C(c2ccc(O)cc2)C(Cl)(Cl)Cl)cc1`, the outcome in [1], in test [2], in [3], in test [4], in [5] and in test [6] was inactive. Further, the call in test [7], in [8], in test [9], in test [10], in [11] and in test [12] was inactive. The outcome in [13], in test [14], in [15], in [16] and in test [18] was inactive.

`CC(=O)S[C@@H]1CC2=CC(=O)CC[C@]2(C)[C@H]2CC[C@@]3(C)[C@@H](CC[C@@]34CCC(=O)O4)[C@H]12`: the AC50 was 7.33 µM (active) and 26.6 µM (active) and 18.4 µM (active) in test [1]; 17.6 µM (active) and 27.2 µM (active) in [3]; 100 µM (active) in [5]; 48.9 µM (active) and 26.1 µM (active) and 48.1 µM (active) in test [12]; 76.9 µM (active) [middle of 4 runs] in [18]. Further, the outcome in test [1], in test [2], in test [3], in test [4], in test [5] and in test [6] was inactive. The result in [7], in [8], in [9], in test [11], in test [12] and in test [13] was inactive. Moreover, the molecule was called inactive in test [14], in test [15], in test [16] and in test [18].

Consider `CCCN(CCC)C(=O)SCC`, for which the result in [1], in [2], in [3], in test [4], in test [5] and in test [6] was inactive. For the same molecule, the call in test [7], in test [8], in test [9], in test [11], in test [12] and in test [13] was inactive. The outcome in [14], in test [15], in [16], in test [18] and in [20] was inactive.
